Screening data from PubChem BioAssay.
hDAT+cocaine – modulates human dopamine transporter uptake under cocaine; Q01959; LLC-PK1 hDAT cells, [14C]-dopamine uptake with cocaine IC80; actives deviate in either direction; B-score at 10 µM; actives 1.3% (n = 110,000); AID 449768;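 active = Z score or B-score, a plate-position-corrected score, falls beyond the plate's 99.7% confidence bounds, in either direction; inactive = both scores lie inside the 99.7% bounds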;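 also: scored against the spread of the other compound wells on the same plate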
Target sequence (Q01959 whole entry, looked up): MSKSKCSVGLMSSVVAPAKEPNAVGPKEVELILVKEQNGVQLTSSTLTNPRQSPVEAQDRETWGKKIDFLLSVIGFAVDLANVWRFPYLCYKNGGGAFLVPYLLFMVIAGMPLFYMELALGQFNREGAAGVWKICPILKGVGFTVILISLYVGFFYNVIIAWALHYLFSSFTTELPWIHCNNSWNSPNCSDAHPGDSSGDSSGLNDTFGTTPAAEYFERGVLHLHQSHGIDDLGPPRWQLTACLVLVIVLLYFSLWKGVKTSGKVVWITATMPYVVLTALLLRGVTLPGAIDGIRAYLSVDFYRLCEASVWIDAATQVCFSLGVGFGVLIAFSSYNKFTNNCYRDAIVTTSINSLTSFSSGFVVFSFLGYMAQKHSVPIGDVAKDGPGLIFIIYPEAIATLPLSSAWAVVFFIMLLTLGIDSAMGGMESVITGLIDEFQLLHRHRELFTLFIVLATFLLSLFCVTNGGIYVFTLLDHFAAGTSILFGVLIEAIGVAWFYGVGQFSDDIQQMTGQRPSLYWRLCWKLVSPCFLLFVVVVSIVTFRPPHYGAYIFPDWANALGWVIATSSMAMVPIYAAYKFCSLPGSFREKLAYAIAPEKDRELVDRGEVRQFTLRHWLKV
HCT116 PTEN-null – suppresses growth of cells with PTEN deletion; HCT116 PTEN-null viability, CellTiter-Glo, 60 h; hits give low values; actives 1.2% (n = 140,000); viability, % at 10 µM;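 active = viability at or below a set limit, 4 SD under the median of all tested compounds, cut at about 3.7% in these data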;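 also: PTEN knockout HCT116 line with beta catenin targeted HCT116 as companion control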
HCT116 bCat-KO – beta-catenin-lacking colon tumor cell growth suppression; actives 1.5% (n = 140,000); AID 818; HCT116 beta-catenin knockout viability, CellTiter-Glo, 60 h; hits give low values; viability, % at 10 µM;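 active = viability at or under a set limit, the compound median less 4 SD, cut at about 6% in these data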;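 also: 0% = Hyamine 1622 control at 20 µM and 100% = untreated cell control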
WT yeast gro inh – growth inhibition of WT yeast, mitochondrial fusion screen; mitochondrial fusion phenotypic screen, WT strain; inhibition, % at 10 µM; actives 2.1% (n = 190,000); AID 1362; in the data active = inhibition above about 58%; tested in S. cerevisiae
* marks the source's active call; other numbers are inactive results. Sampled rows, rich in hits. Any-hit rate of the full collection: about 3.6%.

What do the screens show for `CCCCCCn1cnc2c(c1=O)c1nc3ccccc3nc1n2Cc1cccs1`?
hDAT+cocaine: -0.167; HCT116 PTEN-null: 79.3; HCT116 bCat-KO: 82.2; WT yeast gro inh: -4.3

Results for S=C(N/N=C1\C2CN3CCN(C2)CC1(c1ccccc1)C3)Nc1ccccc1 ?
HCT116 PTEN-null: 95.9; HCT116 bCat-KO: 89.4; WT yeast gro inh: 0.6

Results for C=C(C)c1cccc(C(C)(C)NC(=O)N2CCN(CC)CC2)c1 ?
hDAT+cocaine: -0.79; HCT116 PTEN-null: 100.0; HCT116 bCat-KO: 100.4; WT yeast gro inh: -18.8

Results for CC(C)c1cc(C(=O)N2CCN(C(c3ccccc3)c3ccccc3)CC2)no1 ?
HCT116 PTEN-null: 96.5; HCT116 bCat-KO: 92.7; WT yeast gro inh: 57.1

Results for O=C(COC(=O)CNS(=O)(=O)/C=C/c1ccccc1)Nc1cccc2ccccc12 ?
WT yeast gro inh: -32.2

Results for CCC(C(=O)Nc1ccc(OC)c(Cl)c1)c1ccccc1 (centres undefined) ?
HCT116 PTEN-null: 74.4; HCT116 bCat-KO: 80.2; WT yeast gro inh: 59.0*

How did CCOC(=O)c1ccc(NC(=O)Nc2ccc3c(c2)OCCO3)cc1 do in these assays?
hDAT+cocaine: 1.4; HCT116 PTEN-null: 41.2; HCT116 bCat-KO: 53.1; WT yeast gro inh: 16.7

Results for O=C(N/N=C\c1cn(-c2ccccc2)nc1-c1ccccc1)c1ccc(Br)o1 ?
HCT116 PTEN-null: 6.6; HCT116 bCat-KO: 7.1; WT yeast gro inh: -0.3

What do the screens show for `CC(OC(=O)CCCSc1nc2ccccc2s1)C(=O)NC(N)=O` (centres undefined)?
WT yeast gro inh: -5.1

How did Cc1ccc(N)cc1CN1CCCC1=O do in these assays?
hDAT+cocaine: -1.94*; HCT116 PTEN-null: 86.6; HCT116 bCat-KO: 97.4; WT yeast gro inh: 2.8

What do the screens show for `c1ccc(-c2nc(N3CCCCC3)nc3ccccc23)cc1`?
hDAT+cocaine: 0.723; HCT116 PTEN-null: 77.0; HCT116 bCat-KO: 74.8; WT yeast gro inh: 68.4*

How did CCn1c(SCC(=O)Nc2nc3ccccc3s2)nnc1-c1ccc(OC)cc1 do in these assays?
hDAT+cocaine: 0.0341; HCT116 PTEN-null: 77.2; HCT116 bCat-KO: 79.1; WT yeast gro inh: -8.5

How did Cc1c(Cl)cccc1NC(=S)NCC1COc2ccccc2O1 (centres undefined) do in these assays?
WT yeast gro inh: 59.4*

How did CC(=O)Nc1ccc(S(=O)(=O)N2CCSC2c2ccc(Cl)cc2)cc1 (centres undefined) do in these assays?
hDAT+cocaine: -0.105; HCT116 PTEN-null: 68.0; HCT116 bCat-KO: 63.2; WT yeast gro inh: 78.0*

How did CCCCOC(=O)Nc1cccc(C(=O)OCC)c1 do in these assays?
hDAT+cocaine: -0.195; HCT116 PTEN-null: 92.6; HCT116 bCat-KO: 90.6; WT yeast gro inh: 73.1*

How did O=C(CN1CCCN(S(=O)(=O)c2ccc(F)cc2)CC1)Nc1ccccc1Br do in these assays?
hDAT+cocaine: 3.2*; HCT116 PTEN-null: 79.9; HCT116 bCat-KO: 85.4; WT yeast gro inh: -8.5

What do the screens show for `CCOc1ccc(S(=O)(=O)N(C)c2ccc(OCC(=O)Nc3nc(-c4cc(OC)ccc4OC)cs3)cc2)cc1`?
HCT116 PTEN-null: 90.0; HCT116 bCat-KO: 96.8; WT yeast gro inh: 5.9

What do the screens show for `Cc1nc(CS(=O)c2ccc(Cl)cc2)cc(NCc2ccc(Cl)cc2Cl)n1` (centres undefined)?
hDAT+cocaine: 2.65*; HCT116 PTEN-null: 70.6; HCT116 bCat-KO: 79.0; WT yeast gro inh: 58.7*

Results for CCOC(=O)c1c(NC(=O)CSc2nnc(-c3ccccc3)n2CC)sc(C(C)=O)c1C ?
hDAT+cocaine: 2.51*; HCT116 PTEN-null: 91.1; HCT116 bCat-KO: 90.7; WT yeast gro inh: 18.5

What do the screens show for `CCN(CC)C(=O)C(=O)c1ccn(-c2c(C)csc2C(=O)OC)c1`?
WT yeast gro inh: 2.2

What do the screens show for `COc1ccccc1NC(=S)NCCSc1ccc(C)cc1`?
HCT116 PTEN-null: 97.0; HCT116 bCat-KO: 90.3; WT yeast gro inh: 70.9*

What do the screens show for `O=C(/C=C/c1ccccc1)NCCc1ccccc1`?
hDAT+cocaine: -0.291

Results for CC(=O)Oc1ccc2ccccc2c1C(NC(=O)Cc1ccccc1)c1ccccc1Cl (centres undefined) ?
hDAT+cocaine: -0.0874; HCT116 PTEN-null: 1.4*; HCT116 bCat-KO: 3.9*; WT yeast gro inh: -12.3

What do the screens show for `CCOc1ccc(N=Nc2c(C)noc2C)cc1`?
WT yeast gro inh: 3.5

Results for CC1SC(c2ccc(Cl)cc2Cl)NC1=O (centres undefined) ?
hDAT+cocaine: 0.711; HCT116 PTEN-null: 95.0; HCT116 bCat-KO: 90.5; WT yeast gro inh: -7.8

How did O=C(c1ccc(Cl)cc1)c1ccc(CN2C(=O)c3ccccc3C2=O)o1 do in these assays?
hDAT+cocaine: -0.63; HCT116 PTEN-null: 100.7; HCT116 bCat-KO: 92.2; WT yeast gro inh: 10.8

What do the screens show for `COc1ccccc1NC(=S)N(Cc1ccc(C)cc1)Cc1ccccn1`?
WT yeast gro inh: -6.8

How did Oc1ccc2ccccc2c1/C=N/c1nc2c(s1)CCCC2 do in these assays?
hDAT+cocaine: 0.0111; HCT116 PTEN-null: 89.4; HCT116 bCat-KO: 86.7; WT yeast gro inh: 79.7*

What do the screens show for `Cc1cccc(-c2cc3nc4c(c(N5CCOCC5)n3n2)CCCC4)c1`?
hDAT+cocaine: 0.786; HCT116 PTEN-null: 53.4; HCT116 bCat-KO: 62.9; WT yeast gro inh: 69.3*

Results for Cc1ccc2[nH]c(C)c(/C=N/Nc3nc4ccccc4s3)c2c1 ?
hDAT+cocaine: 0.0262; HCT116 PTEN-null: 1.1*; HCT116 bCat-KO: 1.6*; WT yeast gro inh: 68.0

How did CC(C)(C)[C@H]1C=C(C(=O)N2CCN(Cc3ccccc3)CC2)O[C@@H](OCc2ccc(CO)cc2)C1 do in these assays?
hDAT+cocaine: 1.61; WT yeast gro inh: 72.2*

How did CC(=O)Nc1ccc(C(=O)CSc2nnnn2C2CCCC2)cc1 do in these assays?
WT yeast gro inh: -5.8

Results for O=C(C1=C[C@H](C2CCCCC2)C[C@H](OCCCCO)O1)N1CCN(Cc2ccc3c(c2)OCO3)CC1 ?
hDAT+cocaine: 2.23*; WT yeast gro inh: 12.8

What do the screens show for `Cc1ccccc1NC(=O)/C=C/c1ccc([N+](=O)[O-])s1`?
HCT116 PTEN-null: 1.4*; HCT116 bCat-KO: 2.0*; WT yeast gro inh: -5.7

Results for COc1cccc(/C=C/C(=O)c2ccc(C)c([N+](=O)[O-])c2)c1 ?
HCT116 PTEN-null: 2.4*; HCT116 bCat-KO: 2.7*; WT yeast gro inh: -3.4

How did O=C1CCCCC1Sc1nnc(Nc2ccccc2)s1 (centres undefined) do in these assays?
WT yeast gro inh: 1.2

What do the screens show for `O=C(NCCC1=CCCCC1)c1coc(=O)c(Br)c1`?
hDAT+cocaine: -1.22; HCT116 PTEN-null: 1.0*; HCT116 bCat-KO: 1.1*; WT yeast gro inh: 0.1

How did Cc1oc2c(c1C(=O)c1ccc(Cl)cc1)C(=O)C(=O)c1ccccc1-2 do in these assays?
HCT116 PTEN-null: 0.9*; HCT116 bCat-KO: 0.9*; WT yeast gro inh: 79.9*
